Assay in all cases: qHTS profiling for inhibitors of Plasmodium falciparum proliferation (AID 504749); note: nearly all actives have a fitted effect of over 60% in size
Common to all, as to settings: P. falciparum in erythrocytes, SYBR Green DNA, 72 h; series mostly up to 28.7 µM
In general terms: Quantitative high-throughput screening tests each substance at several concentrations.

In one test the test system is ATS95. An outline of the steps:
(§1)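 Parasite proliferation within erythrocytes, 72 h exposure. Endpoint: SYBR Green I fluorescence after overnight lysis at room temperature. Controls: 0.29 uM artemisinin, DMSO.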

For another test, the system named is C2A. An outline of the steps: as §1
In a further test the test system is CP185. In short, it runs like this:
as §1

The next test concerns CP191. In short, it runs like this:
as §1

A further test deals with CP192. In short, it runs like this: as §1
In a further test the test system is CP194. In short, it runs like this:
as §1

The test system of another test is CP201. An outline of the steps: as §1
A further test has as its system CP203. An outline of the steps: as §1
The test system of a further test is CP211. An outline of the steps: as §1
Another test deals with CP215. An outline of the steps:
as §1

For another test, the system named is CP217. An outline of the steps:
as §1

The test system of a further test is CP237. An outline of the steps:
as §1

A further test concerns CP238. An outline of the steps: as §1
For another test, the system named is CP247. An outline of the steps:
as §1

The next test concerns CP250. In short, it runs like this:
as §1

For another test, the system named is CP252. An outline of the steps: as §1
The next test concerns CP256. In short, it runs like this:
as §1

A further test has as its system CP260. In short, it runs like this: as §1
The next test has as its system CP262. An outline of the steps:
as §1

For another test, the system named is CP265. An outline of the steps:
as §1

Inconclusive results are not listed. Calls of active or inactive are those of the source. Calls come from the whole dose curve; as a rule, active = well fitted inhibition curve with a large enough effect; inconclusive = small, poorly fitted or top-dose-only effect; inactive = flat fitted curve, though single readings scatter.
Potency is the fitted concentration of half-maximal effect.

For the compound `NC(=S)NS(=O)(=O)c1ccc(N)cc1`, the Potency result in the test on ATS95, with C2A, in the test with CP185, in the test with CP191, in the test on CP192 and with CP194 was “inactive” each time. In addition, the Potency entry in the test with CP201, in the test with CP203, in the test with CP211, with CP215, with CP217 and with CP237 was “inactive” in each case. Besides, the Potency entry in the test with CP238, in the test on CP247, in the test on CP250, with CP252, with CP256 and in the test on CP260 was “inactive” each time. Further, the Potency entry in the test with CP262 and in the test on CP265 was “inactive” throughout.

Take `Cc1ncc(C[n+]2csc(CCOP(=O)(O)OP(=O)(O)O)c2C)c(N)n1`: the Potency result in the test on ATS95, in the test with C2A, in the test on CP185, in the test with CP191, in the test with CP192 and in the test with CP194 was “inactive” throughout. In addition, the Potency result in the test with CP201, in the test on CP203, in the test with CP211, with CP215, with CP217 and with CP237 was “inactive” each time. Moreover, the Potency result in the test with CP238, in the test with CP247, in the test on CP250, in the test on CP252, in the test with CP256 and in the test on CP260 was “inactive” throughout. Moreover, the Potency result in the test with CP262 and in the test with CP265 was “inactive” throughout.

Turning to `O=S(=O)(O)CCCS(=O)(=O)O`, the Potency entry with ATS95, in the test on C2A, with CP185, in the test on CP191, with CP192 and in the test on CP194 was “inactive” in each case. Also, the Potency result with CP201, in the test with CP203, in the test with CP211, with CP215, with CP217 and with CP237 was “inactive” throughout. Moreover, the Potency result with CP238, with CP247, in the test with CP250, with CP252, in the test with CP256 and with CP260 was “inactive” in each case. Moreover, the Potency entry in the test on CP262 and in the test on CP265 was “inactive” in each case.

Take `CCC(O)c1ccccc1` (stereo not given): the Potency result with ATS95, in the test with C2A, in the test on CP185, in the test with CP191, in the test with CP192 and in the test with CP194 was “inactive” each time. For the same compound, the Potency entry in the test on CP201, with CP203, in the test on CP211, in the test with CP215, in the test with CP217 and in the test with CP237 was “inactive” in each case. The Potency result in the test with CP238, in the test with CP247, with CP250, in the test on CP252, in the test on CP256 and with CP260 was “inactive” each time. Further, the Potency result with CP262 and in the test on CP265 was “inactive” throughout.

Turning to `C[C@H]1O[C@@H](O[C@H]2[C@@H](O)C[C@H](O[C@H]3[C@@H](O)C[C@H](O[C@H]4CC[C@@]5(C)[C@H](CC[C@@H]6[C@@H]5C[C@@H](O)[C@]5(C)[C@@H](C7=CC(=O)OC7)CC[C@]65O)C4)O[C@@H]3C)O[C@@H]2C)C[C@H](O)[C@@H]1O`, the Potency result in the test on ATS95, with C2A, in the test on CP185, with CP191, in the test on CP192 and in the test on CP194 was “inactive” throughout. The Potency entry with CP201, in the test on CP203, with CP211, with CP215, with CP217 and in the test with CP237 was “inactive” each time. Besides, the Potency entry in the test on CP238, in the test with CP247, in the test on CP250, in the test with CP252, in the test with CP256 and with CP260 was “inactive” throughout. Besides, the Potency entry with CP262 and in the test with CP265 was “inactive” throughout.

As for `CC(=O)Nc1ccc(OC(C)=O)cc1`, the Potency result with ATS95, in the test with C2A, in the test with CP185, in the test with CP191, in the test on CP192 and with CP194 was “inactive” in each case. Also, the Potency entry in the test on CP201, in the test on CP203, in the test on CP211, in the test on CP215, in the test with CP217 and with CP237 was “inactive” each time. The Potency result in the test with CP238, with CP247, in the test on CP250, in the test on CP252, in the test on CP256 and with CP260 was “inactive” throughout. The Potency entry in the test with CP262 and in the test with CP265 was “inactive” throughout.

Consider `COc1cc(S(C)=O)ccc1-c1nc2ncccc2[nH]1` (stereo not given), for which the Potency result in the test with ATS95, with C2A, with CP185, in the test with CP191, with CP192 and in the test with CP194 was “inactive” throughout. Besides, the Potency entry in the test on CP201, in the test with CP203, with CP211, with CP215, in the test on CP217 and in the test with CP237 was “inactive” throughout. For the same compound, the Potency entry with CP238, in the test on CP247, in the test on CP250, with CP252, in the test on CP256 and in the test on CP260 was “inactive” throughout. Further, the Potency entry in the test on CP262 and in the test on CP265 was “inactive” in each case.

Turning to `O=C(/C=C/c1cccc(F)c1)NC1CC1`, the Potency entry in the test on ATS95, with C2A, with CP185, in the test with CP191, in the test with CP192 and in the test with CP194 was “inactive” each time. The Potency entry in the test on CP201, with CP203, in the test with CP211, with CP215, in the test with CP217 and in the test with CP237 was “inactive” throughout. For the same compound, the Potency result in the test on CP238, in the test with CP247, in the test on CP250, in the test on CP252, with CP256 and in the test with CP260 was “inactive” each time. The Potency entry in the test with CP262 and in the test on CP265 was “inactive” in each case.

On to `C=C1C(CCl)(CCl)C2(Cl)C(Cl)C(Cl)C1(Cl)C2(Cl)Cl` (stereo not given), for which the Potency with ATS95 is 3.16 µM (active); with C2A it was 3.16 µM (active); in the test with CP185, 3.16 µM (active); with CP191, 3.16 µM (active); in the test with CP192 it was 5.36 µM (active); in the test on CP194, 6.75 µM (active). Besides, the Potency in the test with CP201 is 13.5 µM (active); with CP203, 3.79 µM (active); in the test with CP211, 12 µM (active); in the test on CP215, 3.79 µM (active); in the test on CP217, 3.16 µM (active); in the test on CP237, 3.16 µM (active). Besides, the Potency in the test with CP238 is 3.16 µM (active); in the test with CP247, 3.16 µM (active); with CP250, 1.12 µM (active); in the test with CP252 it was 3.16 µM (active); with CP256 it was 3.55 µM (active); in the test on CP260 it was 3.55 µM (active). The Potency in the test with CP262 is 4.78 µM (active); in the test on CP265 it was 3.55 µM (active).

Regarding `CC(C)(CO)[C@@H](O)C(=O)NCCC(=O)NCCSSCCNC(=O)CCNC(=O)[C@H](O)C(C)(C)CO`, the Potency entry in the test with ATS95, in the test with C2A, with CP185, with CP191, with CP192 and with CP194 was “inactive” in each case. In addition, the Potency entry in the test on CP201, in the test with CP203, in the test with CP211, in the test on CP215, in the test with CP217 and with CP237 was “inactive” each time. The Potency result in the test with CP238, in the test on CP247, in the test with CP250, with CP252, in the test on CP256 and with CP260 was “inactive” each time. The Potency result in the test with CP262 and in the test with CP265 was “inactive” each time.

Consider `CC(C)c1nc(N(C)S(C)(=O)=O)nc(-c2ccc(F)cc2)c1/C=C/C(O)CC(O)CC(=O)O` (stereo not given), for which the Potency result with ATS95, with C2A, with CP185, with CP191, with CP192 and in the test on CP194 was “inactive” throughout. For the same compound, the Potency result in the test on CP201, in the test with CP203, in the test with CP211, in the test on CP215, in the test with CP217 and in the test with CP237 was “inactive” each time. Further, the Potency entry in the test on CP238, with CP247, in the test on CP250, with CP252, with CP256 and in the test with CP260 was “inactive” in each case. Also, the Potency entry with CP262 and with CP265 was “inactive” in each case.

Consider `CC(C)=CCC/C(C)=C/CC/C(C)=C/CC/C=C(\C)CC/C=C(\C)CCC=C(C)C`, for which the Potency entry in the test with ATS95, in the test on C2A, in the test with CP185, in the test on CP191, in the test with CP192 and with CP194 was “inactive” throughout. The Potency entry with CP201, with CP203, in the test with CP211, in the test with CP215, with CP217 and in the test on CP237 was “inactive” each time. Besides, the Potency result in the test with CP238, with CP247, in the test on CP250, in the test on CP252, in the test with CP256 and in the test on CP260 was “inactive” each time. Moreover, the Potency result in the test on CP262 and in the test on CP265 was “inactive” in each case.

For `CNC(=O)C[C@@H](N)C(=O)N[C@@H](C(=O)N[C@@H]1C(=O)N2[C@@H]1SC(C)(C)[C@@H]2C(=O)O)c1ccc(O)cc1`, the Potency entry in the test with ATS95, in the test with C2A, in the test with CP185, with CP191, in the test with CP192 and with CP194 was “inactive” throughout. In addition, the Potency result with CP201, in the test with CP203, with CP211, in the test with CP215, in the test with CP217 and in the test on CP237 was “inactive” each time. The Potency entry with CP238, in the test on CP247, in the test on CP250, with CP252, in the test with CP256 and with CP260 was “inactive” in each case. In addition, the Potency result in the test on CP262 and in the test on CP265 was “inactive” in each case.

(Values after PubChem BioAssay (NCATS).)
